Measured values as given in PubChem BioAssay AID894 (National Center for Advancing Translational Sciences (NCATS), 2007).
Screen size: about 150,000 compounds; about 6,500 (4.3%) were called active. Inconclusive results (about 12%) are left out. The list comes from a sample in which actives are over-represented; it also holds similar structures and randomly drawn compounds. Values without a mark were called inactive. The call rests on the fitted dose curve; in most records, active means well fitted inhibition curve with a large enough effect (not every such curve was filed as active); inconclusive means small, poorly fitted or top-dose-only effect, or another doubt; inactive means no such curve, though single readings can be large or run the other way.

target: 15-hydroxyprostaglandin dehydrogenase [NAD(+)] (Homo sapiens) (UniProt P15428); experiment: qHTS Assay for Inhibitors of HPGD (15-Hydroxyprostaglandin Dehydrogenase); conditions: purified HPGD, NADH fluorescence kinetic, PGE2 substrate; activity change, negative = inhibition: hits give low values
From the text: Human 15-Hydroxyprostaglandin dehydrogenase (HPGD) catalyzes the inactivation of prostaglandin E2, and plays a major role in cancer biology by antagonizing the oncogenic potential of cyclooxygenase type 2 (COX2). Assays are available, based on absorbance/fluorescence increase of NADH with the substrate 15-OH prostaglandin E2. References 1. Myung SJ, Rerko RM, Yan M, Platzer P, Guda K, Dotson A, Lawrence E, Dannenberg AJ, Lovgren AK, Luo G, Pretlow TP, Newman RA, Willis J, Dawson D, Markowitz SD. 15-Hydroxyprostaglandin dehydrogenase is an in vivo suppressor of colon tumorigenesis. […] 2. Yan M, Rerko RM, Platzer P, Dawson D, Willis J, Tong M, Lawrence E, Lutterbaugh J, Lu S, Willson JK, Luo G, Hensold J, Tai HH, Wilson K, Markowitz SD. 15-Hydroxyprostaglandin dehydrogenase, a COX-2 oncogene antagonist, is a TGF-beta-induced suppressor of human gastrointestinal cancers. Proc Natl Acad Sci U S A. 2004 Dec 14;101(50):17468-73. 3. Yang L, Amann JM, Kikuchi T, Porta R, Guix M, Gonzalez A, Park KH, Billheimer D, Arteaga CL, Tai HH, Dubois R, Carbone DP, Johnson DH. Inhibition of Epidermal Growth Factor Receptor Signaling Elevates 15-Hydroxyprostaglandin Dehydrogenase in Non-Small-Cell Lung Cancer. Cancer Res. 2007 Jun 15;67(12):5587-5593. Inhibition of HPGD activity was screened by utilizing prostaglandin as an electron donor and NAD+ as an electron acceptor/cofactor. An increase in the fluorescence intensity due to conversion of NAD+ to NADH was used to measure the enzyme activity. NIH Chemical Genomics Center [NCGC] Structural Genomics Consortium [SGC]
Buffer: 50 mM Tris-HCl, 0.01% Tween 20, pH 8. Enzyme Buffer: 50 mM Tris-HCl, 0.5 mM NAD+ and 0.01% Tween 20, pH 8. Reagents/Controls: Buffer in columns 3 and 4 as negative control (no enzyme). Substrate/cofactor solution: 1 mM NAD+ and 30 uM prostaglandin (Sigma, prostaglandin E2, # P5640) final concentrations dispensed throughout the plate. Enzyme: 20 nM HPGD final concentration in columns 1, 2, 5-48. Column 1 and 2 is neutral (100% activity). A titration of control inhibitor GW5074 (G6416 Sigma-Aldrich, St. Louis, MO) top concentration 10 mM in DMSO, then 1:2 dilution for a total of 16 concentrations in duplicate) was pin-transferred into column 2. Assay Steps: Three uL of enzyme were dispensed to 1536-well Greiner black solid bottom plates. Compounds and control inhibitor (23 nL) were transferred via Kalypsys PinTool. The plates were incubated for 15 min at room temperature, and then 1 uL of substrate/cofactor solution was added to start the reaction. The plates were immediately transferred to and read 5 times every 30 seconds on ViewLux High-throughput CCD imager (Perkin-Elmer) using 360 nm excitation and 450 nm emission fluorescence protocol. The fluorescence intensity difference between the last and the first time points was used to compute reaction progress.
On the % scale 0 is the no-effect control and ±100 the full control effect; potency means the concentration at half of the fitted maximal effect.

Sequence of 15-hydroxyprostaglandin dehydrogenase [NAD(+)] (Homo sapiens) (P15428 whole entry, looked up): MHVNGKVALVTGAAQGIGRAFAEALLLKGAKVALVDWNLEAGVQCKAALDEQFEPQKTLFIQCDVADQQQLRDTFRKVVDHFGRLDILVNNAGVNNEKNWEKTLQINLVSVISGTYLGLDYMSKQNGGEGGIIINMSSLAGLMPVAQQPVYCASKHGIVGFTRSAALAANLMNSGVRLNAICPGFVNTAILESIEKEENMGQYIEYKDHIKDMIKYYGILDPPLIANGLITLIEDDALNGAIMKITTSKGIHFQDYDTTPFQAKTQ

SMILES	activity change, negative = inhibition [%]	Potency
COC(=O)c1cc2nc(-c3ccccc3)cc(C(F)(F)F)n2n1	-14.5	
O=C(CN1CCN(c2ccc(O)cc2)CC1)NC1CCCc2ccccc21 (stereo not given)	-19.6	
CSC1=N/C(=C\c2ccc3c(c2)OCO3)C(=O)S1	-15.7	
Cc1sc2nc(SCC(N)=O)n(C)c(=O)c2c1C	-0.652	
O=C(c1ccc2c(c1)OCO2)N1CCNc2ccccc2C1		25.1 µM (active)
COc1cc(OC)nc(N/N=C(\c2ccccc2)c2ccncc2)n1	-10.6	
CC(C)Cc1cc(C(=O)Nc2cc(Br)ccc2O)no1		25.1 µM (active)
Cc1cc(OCCCC(=O)NCCN2C(=O)S/C(=C\c3cccnc3)C2=O)ccc1Cl	-5.63	
Cc1ccc(C(=O)CNc2ccc(F)cc2)cc1	-25.3	
COC(=O)/C(C#N)=C/c1occc1C	-10.9	
COc1ccc(C)cc1NC(=O)C(OC(=O)c1cccc(S(=O)(=O)N(C)c2ccccc2)c1)c1ccccc1 (stereo not given)	-17.6	
Cc1nc2ccccc2cc1C(=O)N/N=C/c1ccc([N+](=O)[O-])cc1	-5.88	
Nc1nc(SCC(=O)NN(c2ccccc2)c2ccccc2)n[nH]1	-3.02	
CCC(C)(C)C1CCC(=NNC(=O)c2ccc(Br)o2)CC1 (stereo not given)	-9.21	
CSCCC(Nc1ccc(S(=O)(=O)N2CCOCC2)cc1[N+](=O)[O-])C(=O)OCC(=O)N(C(C)C)C(C)C (stereo not given)	-2.59	
Cc1sc2nc(CC(N)=O)[nH]c(=O)c2c1-c1ccccc1	1.92	
O=C(COC(=O)[C@H](Cc1ccccc1)NC(=O)c1cccs1)Nc1cc(F)ccc1F	2.87	
CCN(CC)c1ccc(/C=N/Nc2nc(C)cc(C)n2)c(O)c1		20 µM (active)
CCCc1cc(=O)[nH]c(SCC(=O)OCc2ccccc2)n1	-12.3	
COc1cc(C2CC(=O)N3CN(Cc4ccccc4)CSC3=C2C#N)ccc1OCc1ccccc1 (stereo not given)		10 µM (active)
Cc1ccc(S(=O)(=O)N/N=C\c2cc3c(cc2[N+](=O)[O-])OCO3)cc1	-28.1	
CCOc1ccc2nc(C(=O)N3CCCC(C)C3)sc2c1 (stereo not given)		7.94 µM (active)
COC(=O)CCNc1ccc2c(c1)OCCO2	-9.02	

SMILES	activity change, negative = inhibition [%]	Potency
C/C(=N\NC(=O)CCn1nc(C)cc1C)C(C)(C)C	-2.63	
CCOC(=O)CSc1nc2c(c(=O)n(C)c(=O)n2C)n1Cc1ccccc1F	-4.76	
CSc1ccccc1NC(=O)Cc1ccc(Br)cc1	-10.6	
COC(=O)c1cccc(-n2[nH]nnc2=S)c1		28.2 µM (active)
CCNC(=O)NC(=O)C(C)OC(=O)C1CCN(S(=O)(=O)c2ccccc2F)CC1 (stereo not given)	-13.3	
OC[C@H]1O[C@@H](n2cnc3c(NC4CCCC4)ncnc32)[C@H](O)[C@H]1O	-4.78	
COCCNc1cc(NCCOC)c([N+](=O)[O-])cc1[N+](=O)[O-]	-9.02	
COc1cc(NC(=O)Nc2ccc(C)cc2)cc([N+](=O)[O-])c1	-10.2	
O=C(Nc1ccc2c(c1)CCC2)c1cccc(S(=O)(=O)Nc2ccccc2Cl)c1	-11.7	
CCOC(=O)c1ccc2c(c1)nc(SCC(=O)NC(C)C)n2CC		31.6 µM (active)
O=C(CSCC(=O)Nc1cccc([N+](=O)[O-])c1)Nc1ccccc1	-9.37	
CCN1C(=O)/C(=C2/Sc3ccccc3N2CCCS(=O)(=O)O)SC1=S		20 µM (active)
O=C(Cc1ccccc1)NNS(=O)(=O)c1ccc([N+](=O)[O-])cc1	-13.6	
COc1ccc(NS(=O)(=O)c2ccc(NC(=O)C(C)(C(F)(F)F)C(F)(F)F)cc2)nn1	-19.1	
Cc1nn(-c2ccccc2)c2sc(C(=O)N(Cc3ccco3)C(C)C(=O)NC(C)(C)C)cc12 (stereo not given)	-12.4	
O=C(Nc1cn(-c2ccccc2)nc1-c1ccccc1)c1ccccc1	-2.03	
O=c1onc(-c2cccs2)n1Cc1ccccc1	-5.59	
CCN(CC)C(=O)CSc1nnc(-c2cccc(OC)c2)o1	-11.1	
c1nnc2c3c4c(sc3ncn12)CCC4	-16.5	
CC(=O)c1c(N2CCOCC2)nc(=S)n(-c2cc(C)ccc2C)c1C	-12.5	
Cc1c(Br)cc(C(=O)N2CCCCCC2)c(C)c1C		14.1 µM (active)
COc1ccc(C2CC(c3ccccc3)=NN2C(=O)CSc2nccc(=O)[nH]2)cc1 (stereo not given)	-5.74	
